TRb-SRC2 inh: disrupts binding of human TR beta to SRC2; P10828; TRbeta-SRC2 peptide binding, fluorescence polarization; receptor liganded with 1 µM T3; Potency, µM (series often up to 106 µM), for the others: top-dose activity change, negative = inhibition, usual class: inhibitors; actives 0.065% (n = 280,000);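 also: plate controls were bound peptide for no effect and peptide without receptor for full effect; nearly all actives have a fitted effect of over 50% in size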
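Human TRb LBD (0.6 uM) plus Texas Red-labeled SRC2 peptide (20 nM), 1uM T3, 5% DMSO, 5 hr at ambient temperature. Decreased polarization (555/632 nm) flags inhibition; data normalized to free and bound peptide controls.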
TR SRC2 fluor cs: alters Texas Red total fluorescence, flagging assay interference; Potency, µM (series often up to 106 µM), without a hit: at the top dose fluorescence change, negative = quenching; actives 0.29% (n = 280,000); TRb/SRC2 Texas Red total fluorescence interference; AID 1479; active = well fitted curve in either direction with a large enough effect; inconclusive = small, poorly fitted or top-dose-only effect
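Human TRb ligand-binding domain at 0.6 uM with 20 nM Texas Red SRC2 peptide in Tris buffer containing 1 uM T3 and 5% DMSO, incubated with compound 5 h at ambient temperature. Total fluorescence (555/632 nm) calculated as parallel + 2 × perpendicular.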
Tau FP inhib: blocks human tau fibril formation measured by polarization. AID 1468. P10636. K18 P301L tau heparin fibrillization, Alexa594 FP, 6 h. Potency, µM (series often up to 57.7 µM), without a hit: top-dose activity, negative = inhibition, most hits filed as inhibitors. actives 0.39% (n = 280,000); also: nearly all actives have a fitted effect of over 55% in size
Target sequence (P10636 561-689 P618L limits assumed): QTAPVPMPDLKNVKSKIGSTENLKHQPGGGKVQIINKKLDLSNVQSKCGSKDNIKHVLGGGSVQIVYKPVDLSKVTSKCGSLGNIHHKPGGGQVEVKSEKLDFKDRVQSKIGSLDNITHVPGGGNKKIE
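Human tau K18 […] P301L fragment, 15 uM unlabeled plus 0.24 uM Alexa 594-labeled tau (final), with compound and 20 uM heparin in 100 mM sodium acetate pH 7; 6 hr at 37 C, then Alexa 594 FP read.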
Tau fibril ThT: tau fibrillization inhibition (ThT binding); recombinant tau K18 P301L, heparin-induced fibrillization, ThT fluorescence; actives 2.1% (n = 270,000); P10636; AID 1460; Potency, µM (highest dose often 57.4 µM), without a hit: top-dose activity, negative = inhibition, usual class: inhibitors; also: nearly all actives have a fitted effect of over 55% in size
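Using a mix of unlabeled (15 uM) and Alexa 594-labeled (0.24 uM) tau K18 P301L, heparin-triggered fibrillization over 6 hr at 37 C was scored by ThT fluorescence.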
GoLoco inh red: blocks human Gai1 binding to RGS12 GoLoco peptide, red readout; P63096; Gai1:RGS12 GoLoco peptide FP, rhodamine, 10 min; Potency, µM (titrated, usually from 61.6 µM), inactives show at the highest dose activity, negative = inhibition, most hits filed as inhibitors; actives 0.44% (n = 230,000); active = well fitted inhibition curve with a large enough effect, not every such curve was filed as active; inactive = no such curve, though single readings can be large or run the other way; also: nearly all actives have a fitted effect of over 30% in size
Target sequence (P63096 whole entry, looked up): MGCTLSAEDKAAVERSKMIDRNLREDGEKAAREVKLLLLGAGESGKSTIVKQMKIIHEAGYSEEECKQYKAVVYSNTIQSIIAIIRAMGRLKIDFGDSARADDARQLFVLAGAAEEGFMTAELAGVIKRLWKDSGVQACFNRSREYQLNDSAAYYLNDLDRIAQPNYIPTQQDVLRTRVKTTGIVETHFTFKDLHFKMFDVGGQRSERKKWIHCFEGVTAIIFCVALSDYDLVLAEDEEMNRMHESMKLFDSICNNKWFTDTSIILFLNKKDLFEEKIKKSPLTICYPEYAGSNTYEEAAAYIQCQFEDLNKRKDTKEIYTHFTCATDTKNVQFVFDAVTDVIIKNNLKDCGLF
Tau fluor counter: counter-screen for tau fibril formation inhibitors; tau K18 P301L (four-repeat tau fragment) Alexa594 fluorescence, heparin fibrillization; Potency, µM (top dose mostly 57.7 µM), for inactives: top-dose activity change, negative = decrease; actives 0.93% (n = 280,000); AID 1463; also: nearly all actives have a fitted effect of over 55% in size
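Human K18 P301L tau (15 uM unlabeled plus 0.24 uM Alexa 594-labeled, final) in 100 mM sodium acetate pH 7 was mixed with compound and 20 uM heparin and incubated 6 hr at 37 C.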
Active calls of the source: *; u = inconclusive; x = not tested or not shown; [ ] = dose if it differs, or a comment. The list is not random: actives were taken first. Their share in the collection is about 3.2%. Unless noted, calls follow the shape of the dose curve; as a rule, active = well fitted curve in the direction sought with a large enough effect; inconclusive = small, poorly fitted or top-dose-only effect, or another doubt; inactive = no such curve, though single readings can be large; an effect the other way counts as inactive or inconclusive. Unless noted, % is scaled to controls: 0 for no effect and ±100 for the full control effect; potency is read from the fitted curve at half-maximal effect.

SMILES	TRb-SRC2 inh	TR SRC2 fluor cs	Tau FP inhib	Tau fibril ThT	GoLoco inh red	Tau fluor counter
Clc1cccc(CN2CCC(Cc3ccccc3)CC2)c1	-3%	-9%	-6%	18µM*	x	13µM*[quencher]
CCCCN(CCCNC(=O)c1cc(Nc2ccc(OC)cc2)nc2ccccc12)Cc1ccccc1	-10%	0%	5%	-15%	x	4µM*[quencher]
CC(NC(=O)Cc1cc(F)cc(F)c1)C(=O)NC(C(=O)OC(C)(C)C)c1ccccc1 (stereo unspecified)	2%	2%	x	x	x	x
CC(C)(C)c1ccc(O)c(C(C)(C)C)c1	-1%[201 µM]	-2%[201 µM]	x	x	x	x
N#Cc1c(N)sc(=S)c2c1CCN(Cc1ccccc1)C2	u	u	u	1.3µM*	-57%	u
Cc1cc(C)cc(NC(=O)Nc2ccc(-n3ccc(C(F)(F)F)n3)cc2)c1	0%	-7%	18µM*	3%	4%	u
CCN(CC)/C(Sc1ccccc1)=C(\C(Cl)=C(Cl)Cl)[N+](=O)[O-]	-3%	0%	-5%	-12%	-3%	-3%
Cn1cc(/C=C2\SC(=S)N(NC(=O)c3ccccc3Cl)C2=O)c2ccccc21	-11%	2%	-19%	1.1µM*	-82%	-23%
Cc1cc2cc(CNC(=O)Nc3cccc(Cl)c3)ccc2n1C	45µM*	45µM*[fluorescent]	u	u	-37%	u
Nc1cc(N2CCCCC2)c([N+](=O)[O-])cc1Cl	15%	2%	-15%	13%	-6%	7%
CC(=O)OCCNc1cc(SC(C)C)c2nonc2c1[N+](=O)[O-]	0%	-2%	1%	u	-7%	-29%
CCc1nnc(NS(=O)(=O)c2ccc(NC(=O)OC)cc2)s1	3%	1%	-5%	-8%	-8%	-9%
O=C1/C(=C/c2ccc(C(=O)O)cc2)CCC/C1=C\c1ccc(C(=O)O)cc1	4%	0%	u	10µM*	-2%	-9%
O=C(Nc1nc2ccc(Cl)cc2s1)c1ccc(N2CCCCC2)c([N+](=O)[O-])c1	u	16%	-19%	1.3µM*	6%	-15%
O=NCc1ccc([N+](=O)[O-])o1	-6%	-2%	x	x	11%	x
COc1cc(C(=O)O)ccc1O	-2%	-2%	-5%	-5%	5%	-5%
CC[C@H](C)[C@H](NC(=O)[C@H](Cc1ccc(O)cc1)NC(=O)[C@@H]1CCCN1C(=O)[C@@H](N)CCCN=C(N)N)C(=O)N[C@@H](CC(C)C)C(=O)O	-2%	-7%	x	x	x	x
O=C(NCCc1ccccc1)c1nc(-c2ccc(Cl)cc2)n2c1CCCCC2	0%	u	6%	-8%	x	-3%
OC1CC2CC[C@H](C1)N2CCCN1c2ccccc2Sc2ccc(Cl)cc21 (stereo partly specified)	x	x	x	x	11%[14.2 µM]	x
COCC(=O)Nc1cc(Cl)ccc1C	1%	1%	-3%	-6%	-4%	-6%
Cc1ccc(Cl)cc1N1CCN(C(=O)c2cnn(C)c2C2CCN(C(=O)OC(C)(C)C)CC2)CC1	4%	0%	-4%	-15%	x	-5%
COc1ccc(/C=C2\CCn3c2nc2cc(C(=O)O)ccc2c3=O)cc1OC	-1%	-1%	-11%	u	4%	-8%
CCN(CC)S(=O)(=O)c1cccc(C(=O)N/N=C/c2ccc(O)c(O)c2O)c1	-5%	-28%	8.9µM*	3.2µM*	-5%	u
C/C(=N\Nc1ccc(C(=O)O)cc1)c1ccc2c(c1)Nc1ccccc1S2	-8%	-5%	-10%	3.5µM*	-2%	13µM*[quencher]
COC(=O)c1ccc(N)c(N=CC2=C(O)CC(C)(C)CC2=O)c1	0%	-1%	0%	-15%	11%	-5%
SMILES	TRb-SRC2 inh	TR SRC2 fluor cs	Tau FP inhib	Tau fibril ThT	GoLoco inh red	Tau fluor counter
O=C(NCCSc1c(-c2ccccc2)[nH]c2ccccc12)c1cc2ccccc2oc1=O	4%	-2%	-12%	u	5%	7.1µM*[quencher]
Cc1cc(/C=N/n2c(COc3ccccc3)nc3ccccc3c2=O)c(O)c([N+](=O)[O-])c1	9%	-7%	14%	11µM*	36%	u
CC(=O)NN1C(=O)/C(=C\c2ccc(C)cc2)SC1=S	3%	-5%	7%	u	-1%	-18%
C/C(CCC(=O)OC[C@@H]1O[C@H](C#Cc2ccccc2)C=C[C@@H]1Oc1ccc(C)cc1)=N/OC[C@@H](O)[C@H]1O[C@H]2OC(C)(C)O[C@H]2[C@@H]1O	-1%[11.2 µM]	1%[11.2 µM]	-1%[11.6 µM]	3%[11.5 µM]	x	-3%[11.6 µM]
O=C(O)C(Cc1ccccc1)N1C(=O)/C(=C/c2ccccc2)SC1=S (stereo unspecified)	2%	-2%	0%	u	-2%	0%
O=[N+]([O-])c1ccc(-c2nc(-c3ccc(F)cc3)c(-c3ccncc3)[nH]2)cc1	0%	u	u	14µM*	-17%	20µM*[quencher]
O=C(Cn1c(=O)n(Cc2ccc(C(=O)NCc3ccccc3Cl)cc2)c(=O)c2ccccc21)Nc1ccc(F)c(Cl)c1	-2%	0%	14µM*	-2%	x	-17%
CNc1nc2c(Cl)cc(Cl)cc2s1	-1%	-3%	-7%	-10%	6%	-9%
Cc1[nH]c2c(C)cccc2c1CCNC(=O)c1ccc2c(c1[N+](=O)[O-])C(=O)c1ccccc1C2=O	6%	1%	6%	u	-2%	7.9µM*[quencher]
Cc1ccc(C(=O)c2sc(Nc3ccc(F)cc3)nc2N)c(C)c1	0%	-1%	14%	-14%	x	16µM*[quencher]
O=C(NCCN1CCOCC1)C1(C(F)(F)F)C/C(=C/CCO)CCCO1 (stereo unspecified)	6%	-1%	x	x	x	x
Cc1ccc(C(=O)Nc2cccc([N+](=O)[O-])c2)cc1S(=O)(=O)Nc1ccc(C(=O)O)cc1	3%	-2%	-1%	-16%	5%	-18%
COc1c(-c2ccc(O)cc2)oc2cc(O)cc(O)c2c1=O	2%	-5%	5%	-17%	-11%	-12%
CC(=O)OCON[N+]([O-])=NC(C)C	-3%	-2%	x	x	x	x
C[C@@H]1O[C@@H](O)[C@@H](O)[C@H](O)[C@H]1O	x	x	x	x	10%[14.2 µM]	x
COC(=O)C1(C(=O)OC)CC2=CC(CC2=O)Cc2ccccc2[C@@H]1C[N+](=O)[O-] (stereo partly specified)	3%	-1%	-8%	-2%	22µM*	-9%
CC(C)Cn1nc(NC(=O)c2cccc(Cl)c2)c2cc3ccccc3nc21	-27%[53 µM]	1413µM*[quencher]	-1%	u	x	u
COc1ccc2c(c1)c(CC(=O)NCc1ccc3c(c1)OCO3)c(C)n2C(=O)c1ccc(Cl)cc1	3%	2%	0%	0%	-1%	0%
COc1ccc(Nc2nc(-c3c[nH]c4ccccc34)cs2)cc1	14%	27%	u	8.9µM*	31%	13µM*[quencher]
